biological target: CCDC124; experiment: pooled miR-30 sensor sort-seq; sequence = guide strand; conditions: shRNA
Also: reference of the scale not given here.

Sequence | sensor-assay potency score (higher = more potent)
TTGAGCAGCTGTTTCAGCTGCG | 0.469
TTCTGCTTCTTGGCATCAGCGG | -0.999
TTGTCGTCGTCCTTCCAGTAGG | -1.14

biological target: CCDC136; experiment: as above; conditions: shRNA

Sequence | sensor-assay potency score (higher = more potent)
TAACAGGGAAATCTCCTCCCGT | -0.529
TAGAGAACGCAGCTCACCTTGG | -0.542
TTACAAGGAACTCAGGTTCTTA | -0.441
TTCATTTCCATTTCTGCACGGA | -0.0377
TTAAGTTCGCTTTCTTTCTCAT | -0.0696
TTCAAGTTCATTCTGCATCCGG | 0.279
TTGTTGACTGACAGAGAGCCAA | -0.719
TTGCGGAATCCTCTGCTGCTTG | -0.962
TTCTATTTCCTTAAGTTCGCTT | 0.0212
TTTCTCATGCTCTAACAGGGAA | -0.6
TTCCTGACACTTGTTCTTCATG | -1.21
TTTCTGAAGTCTGAGACTCTGC | -0.127

biological target: CCDC19; experiment: as above; conditions: shRNA

Sequence | sensor-assay potency score (higher = more potent)
TTGAGGATAATCTTGCTCATGT | -0.0129
TTCTGTTTCATGATCTTCTTTC | -0.0443
TTGAAGGGTATGCTTATCTCGG | -0.289
TTCAATGCAGTACTTCTCGGGA | -0.758
TTGGATCTGCTGCTTCTCCAGG | -1.06
TTAGCATTGAGGATAATCTTGC | 0.12
TTTGATTCGCTCAAACTCCTCA | 0.0568
TTTCCTCTTGATCTCATCGATG | -0.984
TTCTTTTTGGATCTGCTGCTTC | -0.755
TTCTGCGCCACTCTCTGTCTGC | -0.303
TTTTCCTCTTGATCTCATCGAT | 0.115

biological target: CCDC47; experiment: as above; conditions: shRNA

Sequence | sensor-assay potency score (higher = more potent)
TTGCCTTCTCTGTTGAGTCGGA | -0.0399
TTCAGTAACAGAGTCTTCCATG | -0.75
TTCTCTGTTGAGTCGGAACTTT | -0.845
TTTCATTTGCTTCTTTTCCAAC | -1.25
TTTGCTAGAAGAAGTATCTGGT | 0.978
TAAGTCTTGTCTCTTGAGGAAC | -1.49
TGCAGGAACATCAACAATCGTT | -0.762
TTTTGCTAGAAGAAGTATCTGG | 0.452
TTAAATGTAAACAACAGTGTCC | 0.382
TTCTAGATAATAACTCTCCCAG | -0.381
TTGCACTTGATCACTCACTGGC | 0.924
TAAAGTAAAGTTGCTCTCCAAA | -1.24

From the OligoGym collection
